# High-throughput results from PubChem.
# p53ts 39C tox = cytotoxicity in p53ts cells at nonpermissive temperature | AID 902 | Potency, µM (top dose mostly 46.1 µM), usual class: cytotoxic | actives 1.5% (n = 130,000) | H1299-p53A138V viability at 39C, ATP luminescence, 24 h; note: nearly all actives have a fitted effect of over 55% in size
# p53ts 32C tox = cytotoxicity in p53ts cells at permissive temperature | actives 0.93% (n = 130,000) | H1299-p53A138V at 32C, ATP luminescence viability, 24 h | Potency, µM (titrated, usually from 46.1 µM), most hits filed as cytotoxic; note: nearly all actives have a fitted effect of over 55% in size
#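 Cells: H1299 p53ts (A138V), 600/well, pre-incubated 16–30 h at 37C. Cpd up to 46 uM, 24 h, 32C. Readout: ATPlite luminescence, 20 min RT. Normalization: DMSO vs tamoxifen 100 uM. AC50 by Hill equation.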
# 12-hLO inh = 12-hLO (ALOX12) enzyme inhibition; P18054; purified 12-hLO, xylenol orange hydroperoxide absorbance; Potency, µM (highest dose often 57.1 µM), actives largely listed as inhibitors; actives 0.12% (n = 150,000); AID 1452; note: nearly all actives have a fitted effect of over 55% in size
#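 Hydroperoxide formation by human 12-lipoxygenase from 40 uM arachidonic acid was followed colorimetrically via ferric-xylenol orange complex, using the 573/405 nm absorbance ratio. Enzyme concentration was 150 nM, with 30 min reaction at room temperature.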
# HPGD block = inhibitors of human 15-hydroxyprostaglandin dehydrogenase (HPGD); purified HPGD, NADH fluorescence kinetic, PGE2 substrate; P15428; Potency, µM, most hits filed as inhibitors; actives 4.3% (n = 150,000); active = well fitted inhibition curve with a large enough effect, not every such curve was filed as active; inconclusive = small, poorly fitted or top-dose-only effect, or another doubt; inactive = no such curve, though single readings can be large or run the other way
# Target sequence (P15428 whole entry, looked up): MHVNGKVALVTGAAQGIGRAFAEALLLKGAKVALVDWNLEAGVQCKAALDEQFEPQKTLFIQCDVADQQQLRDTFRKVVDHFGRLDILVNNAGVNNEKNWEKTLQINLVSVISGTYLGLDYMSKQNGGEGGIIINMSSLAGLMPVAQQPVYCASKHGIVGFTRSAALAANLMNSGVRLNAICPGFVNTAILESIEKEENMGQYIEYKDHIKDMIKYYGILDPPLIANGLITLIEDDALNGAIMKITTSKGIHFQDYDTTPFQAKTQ
#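 NADH formation kinetics: reaction with 30 uM PGE2 and 1 mM NAD+ (final), 20 nM enzyme, Tris-HCl pH 8 with Tween 20, after 15 min compound preincubation at room temperature. Fluorescence change, last versus first of five reads.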
# A number is an active result; n = inactive; u = inconclusive; x = not tested or not shown; ! = not active in a repeat; [ ] = another dose, or the depositor's remark. A selection: hits, their analogues and other compounds. The true share with any hit is near 4.4%. Unless noted, calls come from the whole dose curve; as a rule, active = well fitted curve in the direction sought with a large enough effect; inconclusive = small, poorly fitted or top-dose-only effect, or another doubt; inactive = no such curve, though single readings can be large; an effect the other way counts as inactive or inconclusive.
SMILES,p53ts 39C tox,p53ts 32C tox,12-hLO inh,HPGD block
Clc1ccc(OCc2nc(-c3ccccn3)no2)c(Br)c1,13µM,13µM,n,n
CCCCOc1ccccc1C1CC(=O)Nc2ccc3ccccc3c21 (stereo unspecified),u,n,x,x
c1ccc(Cc2nn3c(-c4ccncc4)nnc3s2)cc1,n,n,n,28µM
Nn1c(Cc2cccc3ccccc23)nnc1SCc1ccc(Cl)c(Cl)c1,x,x,n,2.8µM
CCOc1cc(/C=C2\C(=O)ON=C2C)ccc1OCc1ccccc1,x,x,n,7.08µM
COc1ccccc1N(CC(=O)Nc1cc(C)on1)S(=O)(=O)c1ccc(Cl)cc1,x,x,n,14µM
Cc1cc(N2CCCCC2)nc2ccc(NC(=O)/C=C/c3ccccc3Cl)cc12,u,n,x,x
COc1ccc(-c2cn3c(C)c(C(=O)Nc4ccncc4)sc3n2)cc1,x,x,n,u
COc1ccc(-c2nc3c(c4c2C[C@H](c2ccccc2)OC4)CN(S(=O)(=O)c2ccc(NC(C)=O)cc2)CC3)c(C)c1,x,x,n[11.4 µM],n
CC1CCN(C(=O)c2cc3ccccc3c(=O)o2)CC1,x,x,n,25µM
CCCCc1ccc(NC(=O)CC(C)(C)C)cc1,x,x,n,14µM
O=C(Nc1cc(C(=O)N2CCCC2)ccc1N1CCCC1)c1ccccc1,n,n,n,25.1µM
CCSc1nnc(NC(=O)c2ccco2)s1,n,u,n,n
COc1cc(OC)c(NC(=O)Nc2cccc(OCc3cc(=O)n4ccccc4n3)c2)cc1Cl,n,n,x,x
CC(C)c1ccc(C(=O)CC2(O)C(=O)N(CCc3ccccc3)c3ccc(Cl)cc32)cc1 (stereo unspecified),16µM,u,x,x
Cc1ccccc1/C=C\C1=NCCN1,n,n,n,x
CC1(C)CC(=O)C(=Cc2cn(-c3ccccc3)nc2-c2ccc(Cl)cc2)C(=O)C1,x,x,n,1.1µM
CO/N=C/c1ccc(Sc2ccccc2)c([N+](=O)[O-])c1,x,x,n,n
COc1ccccc1C1NC(=O)c2n[nH]c(-c3cccs3)c21 (stereo unspecified),n,n,x,x
O=C(Nc1ccc2nc(-c3ccco3)[nH]c2c1)c1ccco1,15.8µM,7.94µM,n,n
Cc1ccc(N2C(S)=C(C#N)C(=O)NC2c2cccs2)cc1 (stereo unspecified),x,x,u,22µM
Cc1cc(C)c(C#N)c(OCC(=O)c2ccc(Br)cc2)n1,x,x,n,n
COc1ccc(Cn2nnc3c(=O)[nH]c(C4CCCN(C(=O)c5ccc(C)cc5)C4)nc32)cc1 (stereo unspecified),n,n,x,x
O=C(Nc1ccc(-n2nncc2-c2ccco2)cc1)c1cccc(F)c1,n,n,n,13µM
O=C(C1CCC1)N1CCc2cc(S(=O)(=O)NCCc3ccccc3)ccc21,n,n,x,x
SMILES,p53ts 39C tox,p53ts 32C tox,12-hLO inh,HPGD block
CC(=O)Nc1cccc(NC(=O)CSc2cn(CC(=O)N3CCCCCC3)c3ccccc23)c1,n,n,x,x
O=C(CSc1cn(CCNC(=O)c2ccccc2)c2ccccc12)NCc1ccco1,x,x,n,n
O=C(CCn1cccc1)NCc1ccc2c(c1)OCO2,n,n,n,20µM
Cc1ccccc1N1C(=O)c2sc3nc4c(c(=O)n3c2C1=O)CCC4,n,n,n,31.6µM
COc1ccc(-c2cn3nc(SCC(=O)Nc4cc(C)cc(C)c4)ccc3n2)cc1,n,n,x,x
CCN(c1ccccc1)S(=O)(=O)c1ccc(NC(=O)c2nc(S(C)(=O)=O)ncc2Cl)cc1,3.16µM,u,x,x
CCOc1ccc(OCCSc2nc3ccccc3[nH]2)cc1,n,n,n,25.1µM
CCCCc1ccc(/C=C2\C(=O)c3ccccc3C(O)=C2C(=O)OCC)cc1,x,x,n,8.91µM
COc1ccccc1-n1c(SCC(=O)Nc2ccc(C)cc2)nc(O)cc1=O,n,n,0.0794µM,n
COc1ccc(OCCCC(=O)NCc2ccco2)cc1,x,x,n,u
O=C(Nc1ccc(-c2nnc3n2CCCCC3)cc1)c1ccco1,x,x,n,8.9µM
O=C(NCC(c1ccc2c(c1)OCO2)N1CCOCC1)c1ccc(F)cc1 (stereo unspecified),n,n,x,x
c1ccc2c(c1)nnn2Cc1nnc2sc(-c3ccncc3)nn12,n,n,n,18µM
Cc1noc(C)c1-c1nc(N2CCOCC2)c2ccccc2n1,n,n,n,25µM
Cc1ccccc1NS(=O)(=O)c1nnc(NC(=O)c2ccco2)s1,n,n,x,x
CC(C)Nc1ccc(-c2nc(-c3ccccn3)no2)cc1[N+](=O)[O-],n,n,x,x
CSc1cccc(Nc2cc(C(=O)NCCCN(Cc3ccccc3)C(C)C)c3ccccc3n2)c1,16µM,u,x,x
